# Source: PubChem (several laboratories)
# BAP1 inh – inhibitors of human BAP1 deubiquitinase; 72,000 tested, 0.48% active; recombinant BAP1, Ub-AMC hydrolysis fluorescence kinetic; hits give low values; AID 436; calls only at 20 µM; Q92560;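 active means activity remaining at or below 50% of control, provided the compound also passes the data quality filters; inactive means the rest, including low values that fail the filters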;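 further: 100% = DMSO wells rate and 0% = substrate alone blank rate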
# DAT uptake mod – changed human dopamine transporter uptake under cocaine IC80 | 110,000 tested, 1.3% active | AID 449768 | LLC-PK1 hDAT cells, [14C]-dopamine uptake with cocaine IC80; actives deviate in either direction | B-score at 10 µM;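 active means Z score or B-score, a plate-position-corrected score, falls beyond the plate's 99.7% confidence bounds, in either direction; inactive means both scores lie inside the 99.7% bounds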;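 further: scored against the spread of the other compound wells on the same plate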
# Target sequence (Q01959 whole entry, looked up): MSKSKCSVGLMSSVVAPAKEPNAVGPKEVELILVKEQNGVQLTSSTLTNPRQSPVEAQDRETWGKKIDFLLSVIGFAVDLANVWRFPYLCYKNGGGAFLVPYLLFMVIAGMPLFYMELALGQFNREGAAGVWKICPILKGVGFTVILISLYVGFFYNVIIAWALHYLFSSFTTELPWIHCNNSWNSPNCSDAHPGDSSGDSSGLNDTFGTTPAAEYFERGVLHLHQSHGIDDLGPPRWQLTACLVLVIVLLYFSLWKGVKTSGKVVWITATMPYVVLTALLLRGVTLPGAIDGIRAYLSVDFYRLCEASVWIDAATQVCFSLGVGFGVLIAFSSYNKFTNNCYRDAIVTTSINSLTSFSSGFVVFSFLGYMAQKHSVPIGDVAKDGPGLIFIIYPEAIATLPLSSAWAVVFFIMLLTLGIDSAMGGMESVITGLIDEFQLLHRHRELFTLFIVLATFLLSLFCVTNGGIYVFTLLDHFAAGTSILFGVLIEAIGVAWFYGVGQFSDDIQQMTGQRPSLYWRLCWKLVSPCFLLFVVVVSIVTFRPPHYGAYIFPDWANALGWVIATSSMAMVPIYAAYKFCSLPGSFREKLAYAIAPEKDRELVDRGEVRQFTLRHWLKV
# D1 mod – allosteric modulators of human D1 dopamine receptor; P21728; HEK293 D1, CRE-luciferase, dopamine EC30 potentiation; actives deviate in either direction; B-score at 10 µM; 58,000 tested, 5.9% active; AID 641;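 active means luminescence count or its row- and column-corrected plate score outside the 99.7% band of the plate's sample wells, on either side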
# D1 mod confirm – D1 receptor (human) allosteric modulation, confirmed; shares compounds with D1 mod; HEK293 D1 CRE-luciferase, dopamine EC30 potentiation; hits give high values; luminescence at 10 µM; 2,200 tested, 88% active; AID 642;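 active means luminescence in either of two replicates above the same-plate mean plus 3 SD of the low-dose dopamine control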
# D1 no dopamine – secondary test of D1 modulators: activity without dopamine; shares compounds with D1 mod; HEK293 D1 CRE-luciferase, luminescence, no dopamine; hits give high values; luminescence at 10 µM; 1,900 tested, 0.8% active; AID 646; in the data active means luminescence above about 3900
# Isoprot counter – isoproterenol response counter-screen activity for D1 modulators | luminescence at 10 µM | AID 647 | shares compounds with D1 mod | 2,200 tested, 63% active | HEK293 D1 CRE-luciferase, isoproterenol EC30 counter-screen; hits give high values;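 active means luminescence in either replicate above plate mean of wells with a partly effective reference agonist dose plus 3 SD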;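 further: isoproterenol raises cAMP through native beta-adrenoceptor Gs so signal bypasses D1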
# An asterisk follows results filed as active; i = inactive; · = no result shown. The full list was thinned out, with hits kept by preference.
SMILES,BAP1 inh,DAT uptake mod,D1 mod,D1 mod confirm,D1 no dopamine,Isoprot counter
CCn1c(SCC(C)=O)nc2c1c(=O)[nH]c(=O)n2C,i,·,·,·,·,·
Cc1cc(C(=O)Nc2ccc3oc(-c4ccc(C(C)(C)C)cc4)nc3c2)ccc1[N+](=O)[O-],i,·,·,·,·,·
CCn1cc(C(=O)OCc2ccc(F)cc2)c(=O)c2ccc(C)nc21,i,2.35,9.86*,10188*,1412,3888*
CCCCNC(=O)CS(=O)Cc1nc(-c2cccc(C)c2)oc1C (centres undefined),i,-0.899,0.0757,·,·,·
CCSc1nnc2c(n1)OC1(CCCC1)Nc1ccccc1-2,i,-0.234,6.55*,15136*,1636,3568*
Cc1ccc(-c2nn(C)c(=O)c3ccccc23)cc1S(=O)(=O)NCCO,i,-1.11,4.14*,6200*,1504,2988
Cc1cc(OC(=O)c2ccccc2)cc2c(=O)c3ccccc3sc12,i,·,·,·,·,·
COc1ccc(-c2nnc(SCC(=O)NCc3cccs3)n2C(C)C)cc1,·,0.0872,·,·,·,·
C=CCn1c2ccccc2c2nnc(SCN3C(=O)c4ccccc4C3=O)nc21,·,-0.0146,9.91*,16236*,1984,5420*
CCc1nc(C)c(C#N)c2cc(OC)c(OC)cc12,i,-0.0396,4.44*,11084*,1576,4356*
Cc1cc(N)n2ncc(-c3cccc(Br)c3)c2n1,i,1.21,6.36*,10808*,1672,3512*
COc1ccc(C(=O)Nc2nc(-c3cccs3)c(NC(C)=O)s2)cc1,·,-1.47,·,·,·,·
Cc1ccc(S(=O)(=O)Cc2ccc(C(=O)NCc3cccs3)o2)cc1,·,1.82,·,·,·,·
O=C(OCc1ccccc1)c1cn(-c2ccccc2)nc1-c1ccncc1,·,-0.0465,·,·,·,·
COc1ccc(C(=O)c2coc3ccc(O)c(CN4CCCC4)c23)cc1,i,-0.0884,-0.254,·,·,·
COC(=O)C1CSc2[nH]c(=O)sc2C1c1ccc(O)c(OC)c1 (centres undefined),·,2.27,·,·,·,·
CCn1cc(C(=O)OCc2ccccc2)c(=O)c2ccc(C)nc21,i,1.26,5.85*,9156*,1600,2792
COc1cccc(C(=O)NCc2n[nH]c(=S)n2-c2ccc(Br)cc2)c1,i,·,·,·,·,·
O=C(Nc1nnc(CCS(=O)(=O)c2ccc(Cl)cc2)s1)c1cccs1,i,·,·,·,·,·
CC(C)(C)C(=O)C1C(c2cccc3ccccc23)C(C#N)(C#N)C2c3ccccc3C=CN12 (centres undefined),i,·,·,·,·,·
Cc1ccc(C)c(N2C(=O)c3ccc(Oc4cccc(N)c4)cc3C2=O)c1,i,·,·,·,·,·
COc1ccc(C(=O)Nc2nnc(-c3ccco3)s2)cc1,·,0.434,·,·,·,·
O=C(Nc1ccc(Cl)cc1)c1cc(S(=O)(=O)N2CCOCC2)ccc1Cl,i,·,·,·,·,·
CC(C)NC(=O)COc1ncnc2sccc12,·,-1.5,·,·,·,·
O=c1cc(-c2ccccc2)c2ccccc2[nH]1,·,-1.03,10*,12072*,1476,3732*
SMILES,BAP1 inh,DAT uptake mod,D1 mod,D1 mod confirm,D1 no dopamine,Isoprot counter
CCOC(=O)c1sc(N)nc1C,i,·,·,·,·,·
COc1cc(C2c3sc(=O)[nH]c3SC3C4CCC(C4)C23)ccc1O (centres undefined),i,-0.098,8.5*,18840*,1528,4160*
CCOC(=O)c1sc2nc(N3CCCC3)c3c(c2c1N)CC(C)(C)OC3,·,0.305,12.7*,21232*,1888,5660*
COc1ccc(-c2nc3ccccc3o2)cc1NC(=O)COc1ccc([N+](=O)[O-])cc1,i,·,·,·,·,·
O=C(Nc1ccc2nn(-c3ccc(Cl)cc3)nc2c1)c1ccc([N+](=O)[O-])cc1Cl,i,·,·,·,·,·
Cc1nc(N2CCN(c3ccccc3)CC2)c2c3c(sc2n1)CCC3,i,·,-1.23,·,·,·
CCSCCOC(=O)C1=C(C)NC2=C(C(=O)CC(C)(C)C2)C1c1ccc(C)s1 (centres undefined),i,·,·,·,·,·
CCCC(=O)Nc1nc(C)c(-c2csc(Nc3ccccc3OC)n2)s1,·,0.354,·,·,·,·
CC(C)Cn1c(-c2cccs2)nc2nc3ccccc3nc21,·,0.443,4.73*,10104*,1776,3488
COc1ccc(OC)c(C2=NOC(C(=O)Nc3cccc(C(C)=O)c3)C2)c1 (centres undefined),i,0.287,3.71*,9256*,1624,2976
Cc1sc2ncn(-c3ccc(I)cc3)c(=O)c2c1C,i,·,·,·,·,·
CCOc1cc(C2CC(=O)Nc3cc(C)c(C)cc32)ccc1O (centres undefined),i,0.162,21.1*,17484*,·,4260*
COc1cc2c(cc1OC)CN(C(=O)c1cccs1)CC2,i,0.339,5.12*,8784*,1504,4064*
CC1(C)CC(=O)C(C=Nc2ccccc2C(=O)O)=C(O)C1,i,0.754,·,·,·,·
CCn1cc(C(=O)Nc2ccc(NC(=O)c3ccco3)cc2)c(=O)c2ccc(C)nc21,i,·,1.51,·,·,·
COc1ccccc1-c1nnc2sc(-c3cc4ccccc4o3)nn12,i,·,3.88*,10596*,1704,4336*
c1ccc(-c2nc(NCc3ccco3)c3oc4ccccc4c3n2)cc1,·,-0.00397,·,·,·,·
COc1ccc(C2=NOC(C(=O)Nc3cc(Br)ccc3O)C2)cc1OC (centres undefined),i,-0.433,38*,25996*,1720,8288*
COC(=O)c1c(N)c(C#N)c(C)n1-c1ccccc1,i,-0.499,3.01*,8468*,1628,3376*
N#CCCCCn1c(-c2cncs2)nc2ccccc21,i,0.574,4.73*,17344*,1684,3252*
COc1ccc(OC)c(C=Cc2[nH]c(=O)[nH]c(=O)c2[N+](=O)[O-])c1,i,·,·,·,·,·
CC(=O)Nc1nc2cc3c(cc2s1)OCO3,i,-0.00238,-1.29,·,·,·
CCOC(=O)c1c(NC(=O)c2ccccc2F)sc(C(C)=O)c1C,i,·,·,·,·,·
COc1ccc(NC(=O)C2CCCCN2N)cc1OC (centres undefined),·,0.0985,·,·,·,·
Cn1nc(OC(=O)Nc2ccc(F)cc2)cc1C(F)(F)F,·,-0.307,·,·,·,·
SMILES,BAP1 inh,DAT uptake mod,D1 mod,D1 mod confirm,D1 no dopamine,Isoprot counter
CCOC(=O)c1sc(NC(=O)CSc2nnc(-c3ccco3)n2CC)c(C(=O)OCC)c1C,·,0.758,0.0159,·,·,·
Cc1c(NC(=O)c2ccc(OCc3ccccc3)cc2)cccc1-c1nc2ncccc2o1,i,·,·,·,·,·
Fc1cccc(-n2c(-c3ccco3)nc3nc4ccccc4nc32)c1,·,-0.77,9.2*,16260*,1552,4728*
O=C(COc1ccccc1[N+](=O)[O-])Nc1ccccc1[N+](=O)[O-],i,·,·,·,·,·
O=C(Nc1ccc2c(c1)CCC2)c1cc(S(=O)(=O)N2CCCCC2)ccc1Cl,i,·,·,·,·,·
O=S(=O)(c1ccc2oc3ccccc3c2c1)N1CCCC1,·,0.43,·,·,·,·
Cc1cc(Br)c2c(c1)=C(c1sc(N3CCCCCC3)nc1O)C(=O)N=2,i,-0.159,5.98*,18480*,1764,2760
CCOC(=O)CSc1nc2sc3c(c2c(=O)n1CC)CC(C)(C)OC3,·,-1.09,5.9*,8088*,1472,3620*
Clc1cccc(NCc2nnc(SCc3ccccc3)o2)c1,i,-0.355,3.17*,7948*,·,2644
CC1=C(C(=O)OCC2CCCCC2)C(c2ccc(Cl)cc2)NC(=O)N1 (centres undefined),i,·,·,·,·,·
Cn1c(=O)n(C)c2cc(S(=O)(=O)NCc3ccco3)ccc21,i,0.469,2.38*,5820,1724,2888
COCCCNc1oc(-c2ccccc2F)nc1C#N,i,-0.276,5.83*,11980*,1596,3472*
Cc1noc(NS(=O)(=O)c2ccc(NC(=O)c3cnc4scc(C)n4c3=O)cc2)c1C,i,-0.0591,2.15,·,·,·
CC1=C(C(=O)OC(C)C)C(c2ccc(O)cc2)C2=C(CCCC2=O)N1 (centres undefined),i,·,·,·,·,·
